Laboratory results: PubChem BioAssay (NCI)
About 83,000 compounds went through this panel and 20% of them were active in at least one assay; those are over-represented in the sample as a whole.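 In brief: 96-well plates, 48 h treatment, single concentration, percent growth endpoint.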 Active and inactive are the calls of the source. The calls were made as follows: active = growth percent below 10; inactive = the rest.

Legend:
Experiment in all cases: NCI-60 one-dose screen, 48 h (100 = growth as untreated, 0 = no growth, -100 = all killed)
Conditions in all cases: 10 µM unless noted
HCT-15 colon = system: HCT-15 colon
HT29 colon = system: HT29 colon
SNB-75 CNS = system: SNB-75 CNS
SNB-19 CNS = system: SNB-19 CNS
U251 CNS = system: U251 CNS
PC-3 prostate = system: PC-3 prostate
SK-MEL-5 melanoma = system: SK-MEL-5 melanoma
UACC-62 melanoma = system: UACC-62 melanoma
LOX IMVI melanoma = system: LOX IMVI melanoma
SK-MEL-28 melanoma = system: SK-MEL-28 melanoma

Measured: growth

CC(=O)O[C@H]1CC[C@]2(C)[C@H]3CC=C4[C@@H]5[C@H](C)[C@@H](C)CC[C@]5(C(=O)NCCNCCNCCN)CC[C@@]4(C)[C@]3(C)CC[C@H]2C1(C)C
inactive: HCT-15 colon 63.3% | HT29 colon 42.5% | SNB-75 CNS 70.8% | SNB-19 CNS 82.6% | U251 CNS 70.1% | PC-3 prostate 57.7% | SK-MEL-5 melanoma 96.3% | UACC-62 melanoma 91.7%

COC(=O)C(N)CSC(c1ccccc1)(c1ccccc1)c1ccccc1 (stereo not drawn)
inactive: HCT-15 colon 28% | SNB-75 CNS 31.4% | SNB-19 CNS 63.7% | U251 CNS 23.3% | PC-3 prostate 25.1% | SK-MEL-5 melanoma 23.9% | UACC-62 melanoma 54.3% | LOX IMVI melanoma 35.2% | SK-MEL-28 melanoma 49.5%
active: HT29 colon 1.58%

O=C1c2ccccc2C(=Cc2ccccc2)c2ccccc21
inactive: SNB-19 CNS 24.8% | PC-3 prostate 31.8% | SK-MEL-5 melanoma 13.7% | UACC-62 melanoma 23.9% | SK-MEL-28 melanoma 18.3%
active: HCT-15 colon 7.88% | HT29 colon 0.453% | SNB-75 CNS -40.9% | U251 CNS 6.21% | LOX IMVI melanoma 4.62%

CCSc1sc(-c2ccc(C)cc2)nc1[P+](c1ccccc1)(c1ccccc1)c1ccccc1
active: HCT-15 colon 1.86% | HT29 colon 2.52% | SNB-75 CNS -8.6% | SNB-19 CNS 8.14% | U251 CNS 9.48% | PC-3 prostate -11.5% | SK-MEL-5 melanoma -98.7%

O=C1/C(=C\c2ccc(Br)o2)SC(=S)N1CCc1ccc(O)cc1
inactive: HCT-15 colon 72.1% | HT29 colon 114% | SNB-75 CNS 65.6% | SNB-19 CNS 88.1% | U251 CNS 96.5% | PC-3 prostate 77.2% | SK-MEL-5 melanoma 99.2% | UACC-62 melanoma 64%

O=C(c1ccccc1)C(CN1CCOCC1)c1ccccc1 (stereo not drawn)
active: HCT-15 colon 1.74% | HT29 colon -67% | LOX IMVI melanoma -34.7%
inactive: SNB-75 CNS 51.8% | SNB-19 CNS 78.3% | U251 CNS 19.3% | PC-3 prostate 48.7% | SK-MEL-5 melanoma 44.5% | UACC-62 melanoma 22.4% | SK-MEL-28 melanoma 68.6%

COc1ccc(/C=C(\C#N)c2cc3ccccc3n2S(C)(=O)=O)cc1
inactive: HCT-15 colon 46.4% | HT29 colon 102% | SNB-75 CNS 73.1% | SNB-19 CNS 82.3% | U251 CNS 96.8% | PC-3 prostate 80.2% | SK-MEL-5 melanoma 87.8% | UACC-62 melanoma 58.1%

Cc1c(C)c2c(c(C)c1NC(=O)CCCCCCC(=O)O)CCC(C)(CCCC(C)CCCC(C)CCCC(C)C)O2 (stereo not drawn)
inactive: HCT-15 colon 55% | HT29 colon 39.8% | SNB-75 CNS 93.9% | SNB-19 CNS 101% | U251 CNS 68.9% | PC-3 prostate 69.7% | SK-MEL-5 melanoma 81% | UACC-62 melanoma 89.1%

Fc1ccc2nc(-c3cc(-c4ccc5c(c4)OCO5)n[nH]3)[nH]c2c1
inactive: HCT-15 colon 57.5% | HT29 colon 61.6% | SNB-75 CNS 35.6% | SNB-19 CNS 72.1% | U251 CNS 41.1% | PC-3 prostate 23.3% | SK-MEL-5 melanoma 20.4% | UACC-62 melanoma 53.7%

CC(C)(C)c1ccc(OP(=S)(N/N=C/c2ccccc2O)Oc2ccc(C(C)(C)C)cc2)cc1
inactive: HCT-15 colon 69.9% | HT29 colon 69.2% | SNB-75 CNS 66.1% | SNB-19 CNS 81% | U251 CNS 50.4% | PC-3 prostate 30.1% | SK-MEL-5 melanoma 73.5% | UACC-62 melanoma 76.5% | LOX IMVI melanoma 67.6% | SK-MEL-28 melanoma 83.3%

CCCC(=O)N1CCCCC1CC (stereo not drawn)
inactive: HCT-15 colon 99.4% | HT29 colon 106% | SNB-75 CNS 92% | SNB-19 CNS 112% | U251 CNS 91.8% | PC-3 prostate 92.5% | SK-MEL-5 melanoma 117% | UACC-62 melanoma 111% | LOX IMVI melanoma 105% | SK-MEL-28 melanoma 112%

CC1(C)NCCC[C@]2(C)[C@H]3CC[C@@H]4[C@H]5[C@H](C(=O)/C=C/c6ccccn6)CC[C@]5(CO)CC[C@@]4(C)[C@]3(C)CC[C@@H]12
inactive: SNB-75 CNS 105% | SNB-19 CNS 77.6% | PC-3 prostate 22.2% | SK-MEL-5 melanoma 56.3% | UACC-62 melanoma 72.8%
active: HCT-15 colon -4.7% | HT29 colon -13.5% | U251 CNS -21.6%

CC(C)c1cc(C(=O)O)c(O)c(C(C)C)c1.CC(C)c1cc(C(=O)O)c(O)c(C(C)C)c1.[Mn]
inactive: HCT-15 colon 108% | HT29 colon 119% | SNB-75 CNS 106% | SNB-19 CNS 91.6% | U251 CNS 98.3% | PC-3 prostate 98.2% | SK-MEL-5 melanoma 94.3% | UACC-62 melanoma 94.9%

NC(=O)[C@@H]1CC2CCC1C2 (stereo partly drawn)
inactive: HCT-15 colon 98.2% | HT29 colon 117% | SNB-75 CNS 85.1% | SNB-19 CNS 111% | U251 CNS 96.3% | PC-3 prostate 91% | SK-MEL-5 melanoma 109% | UACC-62 melanoma 110% | LOX IMVI melanoma 106% | SK-MEL-28 melanoma 109%

CC1(C)[C@@H](O)CC[C@]2(C)[C@H]3CC[C@@H]4[C@H]5[C@H](C(=O)/C=C/c6ccc(C(F)(F)F)cc6)CC[C@]5(CO)CC[C@@]4(C)[C@]3(C)CC[C@@H]12
inactive: HCT-15 colon 34.4% | HT29 colon 36.1% | SNB-75 CNS 60% | SNB-19 CNS 61.1% | U251 CNS 53.6% | PC-3 prostate 43.9% | SK-MEL-5 melanoma 13.1% | UACC-62 melanoma 36.5%

Cc1ccc(-c2ccc(Nc3ccccc3)nn2)cc1S(N)(=O)=O
inactive: HCT-15 colon 65.9% | HT29 colon 70.9% | SNB-75 CNS 87.1% | SNB-19 CNS 106% | U251 CNS 93.7% | PC-3 prostate 93.8% | SK-MEL-5 melanoma 89.3% | UACC-62 melanoma 89% | LOX IMVI melanoma 73.7% | SK-MEL-28 melanoma 89.1%

CN1CCN(CCOc2ccc(-c3cnc4c(-c5cccc(F)c5)cnn4c3)cc2)CC1
inactive: SNB-75 CNS 88.1% | SNB-19 CNS 83.9% | U251 CNS 46.6% | PC-3 prostate 51.2% | SK-MEL-5 melanoma 72% | UACC-62 melanoma 78.3%
active: HCT-15 colon 2.6% | HT29 colon 4.57%

C=C(C)[C@@H]1CC[C@]2(/C=N/Nc3ccncc3)CC[C@]3(C)[C@H](CC[C@@H]4[C@@]5(C)CCCNC(C)(C)[C@@H]5CC[C@]43C)[C@@H]12
inactive: HCT-15 colon 68.4% | HT29 colon 18.6% | SNB-75 CNS 90.5% | SNB-19 CNS 94.7% | U251 CNS 67.9% | PC-3 prostate 47.3% | SK-MEL-5 melanoma 81.7% | UACC-62 melanoma 88.1%

O=C(O)c1cccc2c1Cc1cc([N+](=O)[O-])ccc1-2
inactive: HCT-15 colon 106% | HT29 colon 112% | SNB-75 CNS 83.5% | SNB-19 CNS 108% | U251 CNS 104% | PC-3 prostate 110% | SK-MEL-5 melanoma 105% | UACC-62 melanoma 102%

Nc1ccc(Br)cn1
inactive: HCT-15 colon 102% | HT29 colon 104% | SNB-75 CNS 87.3% | SNB-19 CNS 107% | U251 CNS 108% | PC-3 prostate 98.9% | SK-MEL-5 melanoma 100% | UACC-62 melanoma 97.3%

CC(C)=CCC/C(C)=C/CC/C(C)=C/CC/C(C)=C/CSC[C@H](NC(=O)CCCCCN1CCN(C)CC1)C(=O)NC1CCCCC1
active: HT29 colon -39%
inactive: HCT-15 colon 24% | SNB-75 CNS 81.5% | SNB-19 CNS 85.6% | U251 CNS 55.2% | PC-3 prostate 64.4% | SK-MEL-5 melanoma 97.9% | UACC-62 melanoma 87.6% | LOX IMVI melanoma 68.5%

Cc1nn2c(-c3nc4cc(Cl)c(Cl)cc4[nH]3)c(-c3ccc(F)cc3)nc2s1
inactive: HCT-15 colon 76.8% | HT29 colon 20% | SNB-19 CNS 25.7% | U251 CNS 10.6% | PC-3 prostate 24.6% | SK-MEL-5 melanoma 31.9% | UACC-62 melanoma 15.9% | LOX IMVI melanoma 19.5% | SK-MEL-28 melanoma 22.9%
active: SNB-75 CNS -43.7%

COCCNC1=C(Cl)C(=O)c2ccccc2C1=O
active: SK-MEL-5 melanoma -6.75%
inactive: HCT-15 colon 90.3% | HT29 colon 101% | SNB-75 CNS 74.5% | SNB-19 CNS 102% | U251 CNS 91.3% | PC-3 prostate 117% | UACC-62 melanoma 90.9%

O=C1C=C(C(O)c2ccc(O)cc2)C(=O)c2ccccc21 (stereo not drawn)
inactive: HCT-15 colon 94.9% | HT29 colon 115% | SNB-75 CNS 102% | SNB-19 CNS 110% | U251 CNS 95.1% | PC-3 prostate 99.5% | SK-MEL-5 melanoma 96.5% | UACC-62 melanoma 101% | LOX IMVI melanoma 83.7%

NC(Cc1ccc(O)cc1)C(=O)N/N=C/c1ccccc1O (stereo not drawn)
inactive: HCT-15 colon 96.8% | HT29 colon 101% | SNB-75 CNS 92.7% | SNB-19 CNS 110% | U251 CNS 96.9% | PC-3 prostate 89.3% | SK-MEL-5 melanoma 103% | UACC-62 melanoma 113% | LOX IMVI melanoma 92.6% | SK-MEL-28 melanoma 106%

N#C/C(=C\c1ccc(-c2ccc(Cl)cc2)o1)c1nc(-c2ccco2)cs1
inactive: HCT-15 colon 86.3% | HT29 colon 102% | SNB-75 CNS 86.5% | SNB-19 CNS 93.4% | U251 CNS 96.9% | PC-3 prostate 92.8% | SK-MEL-5 melanoma 91.1% | UACC-62 melanoma 79.7%

CN1CCN(c2ccc3nc(-c4[nH]ncc4Nc4ncnc5c4OCCCN5)[nH]c3c2)CC1
active: HCT-15 colon -64.7% | HT29 colon -24.6% | SNB-75 CNS -93.1% | SNB-19 CNS -46% | U251 CNS -55.7% | PC-3 prostate -58.5% | SK-MEL-5 melanoma -93.4% | UACC-62 melanoma -74.9%

COc1cc(-c2cc(-c3nc4ccccc4[nH]3)[nH]n2)cc(OC)c1OC
active: PC-3 prostate 5.47% | SK-MEL-5 melanoma -44.4%
inactive: HCT-15 colon 48.8% | HT29 colon 69.3% | SNB-75 CNS 51.9% | SNB-19 CNS 86.9% | U251 CNS 55.8% | UACC-62 melanoma 34.5%

Cc1cc(Nc2ccc(F)cc2)nc(N2CCN(c3ccnc4cc(Cl)ccc34)CC2)n1
inactive: SNB-75 CNS 14.6% | SNB-19 CNS 43.9% | U251 CNS 26.4% | PC-3 prostate 11.1% | SK-MEL-5 melanoma 14.1% | UACC-62 melanoma 21.5% | LOX IMVI melanoma 13.1% | SK-MEL-28 melanoma 16.7%
active: HCT-15 colon 9.8% | HT29 colon 1.42%

C#Cc1cc2c(N)c(C(=O)c3cc(OC)c(OC)c(OC)c3)[nH]c2cc1OC
inactive: HCT-15 colon 32.2% | SNB-19 CNS 43.7% | U251 CNS 34% | PC-3 prostate 16.3% | SK-MEL-5 melanoma 19.9% | UACC-62 melanoma 34.7% | LOX IMVI melanoma 46.1% | SK-MEL-28 melanoma 40.3%
active: HT29 colon 6.27% | SNB-75 CNS -8.14%
